Assay outcomes from PubChem BioAssay.
Mtb MenB inh = M. tuberculosis MenB inhibitors, primary screen, biochemical, absorbance; 1,4-dihydroxy-2-naphthoyl-CoA synthase (Mycobacterium tuberculosis (strain ATCC 25618 / …; MenB enzyme assay, absorbance read-out; inhibition, % (test concentration not listed); hit rate 0.43% among 100,000; AID 540299, 2011; in the data active = inhibition above about 21%, passing the limit was not always enough
AID504770 = growth inhibition of E. coli YBA685, primary screen, V. cholerae RctB inhibitors; E. coli YBA685 rctB-dependent plasmid, OD600 growth, 3 h; stronger effect = lower value; z-score (no concentration beside the values); hit rate 0.27% among 130,000; in the data active = z-score below about -2, passing the limit was not always enough
Mtb MbtI inh = MbtI salicylate synthase inhibitors, primary screen, biochemical, fluorescence intensity; purified MbtI enzyme, fluorescence intensity read-out; inhibition, % (no concentration beside the values); hit rate 0.89% among 100,000; P9WFX0; AID 493033, 2011; in the data active = inhibition mostly above about 56%, no sharp cut-off; inactive = mostly below about 77%
PV pol inh = poliovirus RdRp elongation inhibitors, primary screen, biochemical, fluorescence polarization, total intensity; Genome polyprotein (Poliovirus type 1 (strain Mahoney)), P03300; poliovirus polymerase elongation; stronger effect = lower value; % elongation, % (compound at 16.7 µg/mL); hit rate 0.66% among 150,000; AID 588519, 2011; in the data active = % elongation below about 90%
Target sequence (P03300 1749-2209 limits assumed): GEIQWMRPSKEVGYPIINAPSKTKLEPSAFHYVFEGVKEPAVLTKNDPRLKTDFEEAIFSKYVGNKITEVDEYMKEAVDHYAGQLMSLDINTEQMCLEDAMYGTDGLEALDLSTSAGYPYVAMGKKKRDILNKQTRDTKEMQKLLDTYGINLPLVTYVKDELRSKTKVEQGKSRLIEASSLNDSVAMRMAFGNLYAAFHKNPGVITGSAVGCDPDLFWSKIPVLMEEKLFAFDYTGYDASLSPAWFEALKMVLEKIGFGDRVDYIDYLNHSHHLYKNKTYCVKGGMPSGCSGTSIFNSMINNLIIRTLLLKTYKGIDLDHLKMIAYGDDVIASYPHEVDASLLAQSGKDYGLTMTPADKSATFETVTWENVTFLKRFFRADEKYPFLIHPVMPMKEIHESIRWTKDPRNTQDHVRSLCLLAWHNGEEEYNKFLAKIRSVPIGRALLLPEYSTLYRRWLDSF
* = called active by the depositor; i = inactive; / = not tested or not shown; ! = not confirmed by another sample. Compounds with a hit are over-represented: about 1.5% of the library has one in this group of screens.

SMILES	Mtb MenB inh	AID504770	Mtb MbtI inh	PV pol inh
Cc1cc(OCc2ccc(/C=C(/C#N)S(=O)(=O)c3ccccc3)o2)ccc1Cl	-51	-0.1	17	102
O=C1NC(=O)C(=Cc2ccc(Sc3ccc(Cl)cc3)o2)C(=O)N1	-26	0.5	92*	104
NC(=S)Cc1ccc(CC(N)=S)o1	-23	0.15	82*	95
CC(=O)Nc1ccc(C(=S)NCCCO)cc1	-7	-1.1	85	77*
COc1ccc(COc2ncnc3ccccc23)cc1F	-18	-0.2	21	102
O=c1[nH]c(=S)n(CCc2ccccc2)c2c1CN(CCc1ccccc1)CN2	7	-0.25	0	103
CCOc1ccc(NC(=O)Cn2c(=O)n(CC(=O)NCCc3ccccc3)c(=O)c3sccc32)cc1	/	/	/	81*
c1ccc(-c2cnc3nonc3n2)cc1	-1	-3*	/	85
O=C1CSc2ccc(C(=O)OCC(=O)N3CCCc4ccccc43)cc2N1	8	0.1	60*	102
O=C(N/N=C1\C/C(=N\NC(=O)c2ccncc2)c2ccccc21)c1ccncc1	-206	-2.3	-34	87*
CC1=C(/C=C/C(C)=C/C=C/C(C)=C\C(=O)O)C(C)(C)CCC1	50*!	-0.05	-12	101
COC(=O)C1=C(C)NC(C)=C(C(=O)OC)C1c1ccccc1[N+](=O)[O-]	-4	0.75	79*!	101
CCOc1ccc(-c2c(=O)n(O)c3ccccc3[n+]2[O-])cc1	-142	1.9	87*	99
Cc1ccc(C)c(NC(=O)CC(NC2CCCCC2)C(=O)O)c1 (stereo not given)	/	0.7	/	/
COc1ccc(OC)c(N2C(=O)C=CC2=O)c1	/	1.4	97*	99
COc1cccc(OC)c1C(=O)N(C(=O)c1c(OC)cccc1OC)c1oc(-c2ccco2)c(-c2ccco2)c1C#N	12	1.1	17	103
COc1ccc2c(c1)C1(NNc3ccccc3O1)C(=O)N2 (stereo not given)	-133	-11*	62	120
Cn1c(SCc2ccccc2)nc2ccccc21	-3	0.75	/	103
FC(F)(F)c1cccc(N2CCN(C(=S)Nc3ccc4c(c3)OCO4)CC2)c1	-35	0.95	3	99
Cc1ccc(C)c(SCC(=O)NC(C)C(c2cccs2)N2CCCC2)c1 (stereo not given)	/	0.25	3	99
CC(=O)NC(=S)Nc1cccc(C)c1	-16	-1.6	6	101
CCOC(=O)C1=C(C)NC2=C(C(=O)CC(c3ccco3)C2)C1c1ccc(C(F)(F)F)cc1 (stereo not given)	-16	-0.65	-216	101
COc1ccccc1NS(=O)(=O)c1ccc2oc(=S)n(CN3CCCC3)c2c1	-12	-0.75	13	103
CCN(CC)c1ncc2c(=S)[nH]c(=S)[nH]c2n1	-9	-0.1	-6	100
c1ccc2[nH]c(SN3CCCCC3)nc2c1	-8	0.1	97*	100
SMILES	Mtb MenB inh	AID504770	Mtb MbtI inh	PV pol inh
CC1=CC(=O)C=C(C)C1=NS(=O)(=O)c1ccccc1	-11	2	96*	103
O=C(NCCN1CCOCC1)c1nc(-c2ccc(Cl)cc2)n2c1CCCCC2	-12	-2.6*	4	103
O=C(Sc1ccc(Cl)cc1)c1ccno1	-5	-0.55	65*	96
Cc1ccc(Nc2nn(CN3CCOCC3)c(=S)s2)cc1	-37	-1	90*	102
c1ccc(CN2CCCC(c3ccccc3)C2)cc1 (stereo not given)	/	-0.6	-11	/
Fc1ccc(C2=Nn3c(Cc4ccccc4)nnc3SC2)cc1	/	-0.25	-12	104
Cc1ccc(C(=O)c2ccc(C)c(C)c2)cc1C	-21	0.3	3	102
Cc1cccc(NC(=O)c2c(NC(=O)c3ccccc3)sc3c2CCCC3)c1	/	/	/	75*
COc1ccccc1/C=C1/C(=O)ON=C1C	-13	-2.8*	9	103
CCOC(=O)c1c(Nc2ccc(OC)c(Cl)c2)n[nH]c1C	-56	3	88*	98
C=Cc1ccc(C=C)cc1	23	-0.65	72*	64*
C=CCNC(=O)c1cc(-c2ccc(OC)cc2)on1	-9	-0.2	-11	101
O=C(O)CCC(=O)OC[C@@H](NC(=O)C(Cl)Cl)[C@H](O)c1ccc([N+](=O)[O-])cc1	-1	-1.2	-15	100
COc1cc(C=C(C#N)C#N)ccc1OC(=O)c1ccco1	-22	-1.4	-1	99
N#CC(C#N)=Cc1ccc(O)c(Cl)c1	i	-0.8	61*	100
COC(=O)c1c(NC(=O)COc2ccc(OC)cc2)sc2c1CCCC2	/	-0.75	/	/
O=C(Nc1nccs1)c1cccc(Cl)c1	-6	-0.8	6	103
COc1ccc(-c2c(C#N)c(N)nc(OC)c2C#N)cc1	-28	0.1	42	101
COc1cc(OC)c(N2C(=O)C=CC2=O)cc1Cl	/	-0.3	/	/
O=c1c2ccccc2n2c(-c3ccc(F)c(F)c3)nnc2n1CCc1ccccc1	/	/	/	105
Fc1c(F)c(Oc2ccccc2)c(F)c(F)c1Oc1ccccc1	27*	1.1	-4	102
CCc1nnc(SCC(=O)N(CC)c2ccccc2)c2cc3oc(C)cc3n12	/	/	/	111
S=c1sc2ccccc2n1CN1CCOCC1	24	-1.2	90*	99
COC(=O)c1scc(C)c1NC(=O)C(C)Sc1nc(C)cc(C)c1C#N (stereo not given)	/	-0.1	/	/
CC1CC(C)CN(S(=O)(=O)c2ccc3c(c2)oc(=O)n3CC(=O)NCCc2ccccc2)C1 (stereo not given)	/	-0.55	/	/
SMILES	Mtb MenB inh	AID504770	Mtb MbtI inh	PV pol inh
Cc1ccc(C)c(NC(=O)Cc2nc(CN3CCOCC3)cs2)c1	-18	-0.4	-3	105
O=C(O)CON=C1C2CC3CC(C2)CC1C3	10	0.95	0	78*
O=c1[nH]c(=S)n(-c2cccc(Cl)c2)c2c1CN(C1CCCC1)CN2	52*	-0.35	16	99
O=c1cc(-c2ccccc2)ss1	-14	-0.4	53*	82*
Cc1nn(C)c2c1S(=O)(=O)N=C(N1CCOCC1)S2	-11	-0.05	4	81*
CCC(=O)n1nc(-c2ccco2)nc1SC	8	2	54*	99
O=C(SC1=NCCc2ccccc21)c1ccccc1	-24	-1.6	1	103
CCC(C)(C)c1nnc(N)s1	5	-0.15	99*	96
CCOc1cc(C2C(C(=O)N3CCOCC3)=C(C)NC3=C2C(=O)CC(C)(C)C3)cc(Br)c1OCC (stereo not given)	-12	0.7	124	102
CCOC(=O)CCSc1n[nH]c(=S)s1	-22	0.3	85*	103
CCCCS(=O)(=O)Nc1ccc(C)cn1	0	0.55	101	83*
CCc1ccc2c(c1)S(=O)(=O)C(C(F)(F)F)CO2 (stereo not given)	4	2.5	/	84*
COC(=O)C1(C(C)C)NC(c2ccccc2OC)C2C(=O)N(C)C(=O)C21 (stereo not given)	27*	-0.65	-7	102
Cc1cccc(/C=N/N(C)C)c1	-9	0.3	3	103
CCOC(=O)Cc1csc(-c2ccccc2F)n1	-4	0.15	-1	103
CC(NC(=O)C12CC3CC(CC(C3)C1)C2)C(=O)N(C)C (stereo not given)	-34	1.7	-5	102
